# In PMC12751014, “Non-Catalytic Inhibitors of the p38/MK2 Interface: Repurposing Approved Drugs to Target Neuroinflammation in Alzheimer’s Disease” (Journal of Medicinal Chemistry, 2025):
# Screen size: about 1,900 compounds; about 50 (3%) showed an effect of 50% or more. The entries come from a sample that favours strong results as a whole.
# Biological target: p38/MK2 protein–protein interaction (VF-p38α / GST-MK2) (Homo sapiens, UniProt Q16539)
# Assay: primary screen, percent of control activity; higher = less effect of the substance
# Set-up: species or system HEK293T cell lysate transfected with VF-p38α and GST-MK2; unclear (methods say 'quintuplet replicates')
# Procedure: The TR-FRET assay was conducted in a 1536-well plate (Corning, catalog no. 3724) with HEK293T cell lysate transfected with VF-p38α and GST-MK2. Cell-lysate concentration was optimized with a titration experiment. Anti-Flag-Tb and anti-GST-d2 antibodies (Revvity, catalog no. 61FGBTLB) were used to couple p38α and MK2, respectively. A multiple-drop Combi dispenser (Thermo Scientific) combined reaction mixtures in quintuplet replicates. The TR-FRET signals were measured using a BMG Labtech PHERAstar FSX plate reader and normalized to the percent of DMSO control.
# Sequence of p38/MK2 protein–protein interaction (VF-p38α / GST-MK2) (Q16539 2-360 limits assumed): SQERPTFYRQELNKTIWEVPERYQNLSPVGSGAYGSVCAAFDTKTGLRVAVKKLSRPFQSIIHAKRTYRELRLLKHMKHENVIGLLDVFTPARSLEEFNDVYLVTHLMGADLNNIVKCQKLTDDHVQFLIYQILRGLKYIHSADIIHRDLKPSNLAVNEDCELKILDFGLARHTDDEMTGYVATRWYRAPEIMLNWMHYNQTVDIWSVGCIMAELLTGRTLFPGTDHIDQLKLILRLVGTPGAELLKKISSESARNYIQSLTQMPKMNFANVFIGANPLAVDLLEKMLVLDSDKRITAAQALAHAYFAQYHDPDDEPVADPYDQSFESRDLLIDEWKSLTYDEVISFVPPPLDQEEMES
row,SMILES,Pct of control
1,CC(=O)O.Cc1cc2c(C(C)C)c(O)c(O)c(C=O)c2c(O)c1-c1c(C)cc2c(C(C)C)c(O)c(O)c(C=O)c2c1O [S2812],29.9%
2,C=C(c1ccc(C(=O)O)cc1)c1cc2c(cc1C)C(C)(C)CCC2(C)C,25.7%
3,CC(=O)NS(=O)(=O)c1ccc(NC(=O)c2ccccc2C(=O)O)cc1,96.2%
4,Cc1nc(NC(=O)N2CCCC2C(N)=O)sc1-c1ccnc(C(C)(C)C(F)(F)F)c1 (centres unmarked),108%
5,CCCCCCNC(=O)n1cc(F)c(=O)[nH]c1=O,110%
6,O=C(O)CC1CC(c2ccccc2)=NO1 (centres unmarked),86.5%
7,CS(=O)(=O)N1CCc2c(-c3cnc(N)nc3)nc(N3CCOCC3)nc21,81.8%
8,Cc1c(Cl)cccc1Nc1ccccc1C(=O)O,99.2%
9,NC(=O)c1cccc(-c2cccc(OC(=O)NC3CCCCC3)c2)c1,91.2%
10,Cc1cc(C(=O)CN2CCCC2)c(C)n1-c1ccc(F)cc1,88.5%
11,CN1CCC(OC(c2ccccc2)c2ccccc2)CC1.Cl,89.1%
12,Cc1cc(OCc2nnc(SC3CCCC3)n2-c2cccnc2)ccc1-c1ccc(S(C)(=O)=O)cc1,94.4%
13,CS(=O)(=O)c1ccc(-c2cnc(N)c(C(=O)Nc3ccccc3)n2)cc1,101%
14,CCCCCC=CCC=CCCCCCCCC(=O)OC(COC(=O)CCCCCCCCCCCCCCC)COP(=O)([O-])OCC[N+](C)(C)C (centres unmarked),95.3%
15,Br.Cc1ccc(C(=O)Cn2c3c(sc2=N)CCCC3)cc1,96.8%
16,CCCC[N+]1(C)C2CC(OC(=O)C(CO)c3ccccc3)CC1C1OC12.[Br-] (centres unmarked),96.8%
17,Cl.O=C(O)Cc1cccc(OCCCN(Cc2cccc(C(F)(F)F)c2Cl)CC(c2ccccc2)c2ccccc2)c1,39.4%
18,CC(=O)O.Cc1cc2c(C(C)C)c(O)c(O)c(C=O)c2c(O)c1-c1c(C)cc2c(C(C)C)c(O)c(O)c(C=O)c2c1O [S2303],26.8%
19,O=c1c(-c2ccc(O)cc2)coc2cc(O)cc(O)c12,102%

row,SMILES,Pct of control
1,CC(=O)Oc1cc2c(s1)CCN(C(C(=O)C1CC1)c1ccccc1F)C2 (centres unmarked),87.9%
2,O=c1[nH]c2ccccc2n1CCCN1CCC(n2c(=O)[nH]c3cc(Cl)ccc32)CC1,91.8%
3,O=P1(NCCCl)OCCCN1CCCl (centres unmarked),91.1%
4,CC1=NN(c2ccc(C(=O)O)cc2)C(=O)C1=Cc1ccc(-c2cc(C)c(C)cc2[N+](=O)[O-])o1,18%
5,COc1cc2nccc(Oc3ccc(NC(=O)C4(C(=O)Nc5ccc(F)cc5)CC4)cc3)c2cc1OC,70.5%
6,Cc1ccc(Sc2cncc3sc(C(N)=O)cc23)cc1,96.8%
7,O=C1O[C@H]([C@@H](O)CO)C(O)=C1O,100%
8,CN1CCN(C2CCN(C(=O)Nc3cc(Oc4ccc(NC(=O)C5(C(=O)Nc6ccc(F)cc6)CC5)c(F)c4)ccn3)CC2)CC1,46.1%
9,NS(=O)(=O)C#Cc1ccccc1,97.5%
10,O=c1c(O)c(-c2ccc(O)c(O)c2)oc2cc(O)cc(O)c12,68%
11,O=C(NCCCNc1nc(Nc2cccc(NC(=O)N3CCCC3)c2)ncc1I)c1cccs1,105%
12,CC12CCC3c4ccc(O)cc4CCC3C1CCC2=O (centres unmarked),88.5%
13,O=[N+]([O-])c1ccc2c(c1)S(=O)(=O)C=C2,58.2%
14,CCOc1ccccc1-n1c(C(C)N2CCN(C(=O)COc3ccc(Cl)cc3)CC2)nc2ccccc2c1=O (centres unmarked),100%
15,CCOC(=O)C1=C(COCCN)NC(C)=C(C(=O)OC)C1c1ccccc1Cl.O=S(=O)(O)c1ccccc1 (centres unmarked),91.6%
16,COc1cc(-c2ncn(C=CC(=O)OC(C)C)n2)cc(C(F)(F)F)c1,91.8%
17,O=C1c2c(O)ccc(O)c2C(=O)c2c(NCCNCCO)ccc(NCCNCCO)c21,45.7%
18,O.O=c1c(O)c(-c2ccc(O)cc2O)oc2cc(O)cc(O)c12,27%
19,CC(=O)OC1(C(C)=O)CCC2C3CC(C)C4=CC(=O)CCC4(C)C3CCC21C (centres unmarked),87%
